Test results reported in publication PMC5540273 (PLoS ONE, 2017).

Experiments:
Conditions in all cases: concentration: 1 μM, replicates: in singlicate; n = 1
[1] = tested on: T1, p38-beta
T1 construct: gene MAPK11

[2] = tested on: p38-delta
[3] = tested on: T2, p38-gamma
T2 construct: gene MAPK12
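Also: KINOMEscan kinase panel screen.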

SMILES	%Inh [1]	%Inh [2]	%Inh [3]
O=C(Nc1ccccc1F)NC1CCN(c2ccnc(Nc3ccc(F)cc3)n2)C1 (stereo not drawn) [GSK1379722]	0%	38%	0%
O=C(c1ccc(-c2cc(-c3c[nH]nc3-c3ccccn3)ccn2)cc1)N1CCCC1 [GW792479]	20%	0%	66%
FC(F)(F)c1ccc(-c2cc(-c3c[nH]nc3-c3ccccn3)ccn2)cc1 [GW599550]	0%	50%	16%
CN1CCC(n2cnc(-c3ccc(F)cc3)c2-c2ccnc(NC3CCNCC3)n2)CC1 [SB-229482]	23%	38%	38%
Cc1cccc(-c2nc(Nc3ccc4[nH]nnc4c3)c3ccccc3n2)n1 [GW867587]	0%	0%	0%
COc1ccc(NC(=O)Nc2ccc(C)c(-c3ccc(C(=O)Nc4ccncc4)cc3)c2)cc1 [GSK1398475]	0%	37%	0%
CC(C)(C)c1ccc(-n2cnc3c(N)ncnc32)cc1 [SKF-97263]	0%	11%	32%
CN1c2ccc(-c3ccc(C(=O)NCCO)cc3)cc2-c2[nH]ncc2S1(=O)=O	4%	9%	10%
Cn1cc(-c2ccc3c(c2)CCN3C(=O)Cc2cccc(C(F)(F)F)c2)c2c(N)ncnc21 [GSK2606414]	0%	20%	2%
Oc1ccc2ncnc(Nc3ccc(OCc4ccccc4)cc3)c2c1 [GI262866]	0%	36%	0%
